Consider 90 compounds from publication PMC4336329 (PLoS ONE, 2015).

About 14,000 (4.5%) of roughly 310,000 compounds showed an effect of 50% or more. Effects have a minus sign here. The full list was thinned out, with strong results kept by preference.
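Also: peak tail current of the secondary pulse compared with the same well before compound.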

The target in this test is human ether-à-go-go-related gene (hERG) potassium channel (human, UniProt Q12809). Put plainly: primary screen, population patch clamp on CHO cells stably expressing hERG; higher = less effect of the substance.
human ether-à-go-go-related gene (hERG) potassium channel, sequence (Q12809 whole entry, looked up): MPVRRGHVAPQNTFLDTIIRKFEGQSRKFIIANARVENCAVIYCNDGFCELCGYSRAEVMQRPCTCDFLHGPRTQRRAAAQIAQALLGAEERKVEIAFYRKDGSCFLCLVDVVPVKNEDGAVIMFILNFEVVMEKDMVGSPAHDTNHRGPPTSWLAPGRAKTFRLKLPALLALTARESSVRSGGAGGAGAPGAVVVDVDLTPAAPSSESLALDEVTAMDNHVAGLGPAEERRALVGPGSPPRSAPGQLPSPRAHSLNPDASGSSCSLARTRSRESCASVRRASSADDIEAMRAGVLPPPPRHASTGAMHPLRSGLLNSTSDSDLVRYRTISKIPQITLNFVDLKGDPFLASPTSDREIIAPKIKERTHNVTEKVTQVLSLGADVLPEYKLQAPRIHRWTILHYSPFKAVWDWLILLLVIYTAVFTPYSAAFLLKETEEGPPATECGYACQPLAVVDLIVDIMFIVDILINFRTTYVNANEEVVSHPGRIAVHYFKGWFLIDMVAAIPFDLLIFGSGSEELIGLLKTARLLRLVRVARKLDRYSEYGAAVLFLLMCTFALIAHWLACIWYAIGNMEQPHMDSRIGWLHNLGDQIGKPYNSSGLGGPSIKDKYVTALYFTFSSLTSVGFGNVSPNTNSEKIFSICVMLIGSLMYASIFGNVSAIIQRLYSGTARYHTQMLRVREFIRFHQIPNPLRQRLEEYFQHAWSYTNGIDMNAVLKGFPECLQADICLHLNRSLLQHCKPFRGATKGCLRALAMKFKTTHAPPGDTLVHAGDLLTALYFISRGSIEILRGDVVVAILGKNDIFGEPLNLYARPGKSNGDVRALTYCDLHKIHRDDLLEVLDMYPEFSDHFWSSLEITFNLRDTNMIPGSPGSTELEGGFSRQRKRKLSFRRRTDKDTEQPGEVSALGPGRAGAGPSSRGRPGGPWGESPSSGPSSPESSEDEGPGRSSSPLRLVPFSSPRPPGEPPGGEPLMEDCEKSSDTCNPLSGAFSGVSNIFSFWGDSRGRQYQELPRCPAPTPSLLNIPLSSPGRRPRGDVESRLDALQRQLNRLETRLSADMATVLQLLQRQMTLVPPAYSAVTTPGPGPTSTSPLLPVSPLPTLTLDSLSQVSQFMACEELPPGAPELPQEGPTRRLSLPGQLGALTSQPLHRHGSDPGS
For `COc1cc(Br)cc(CN2CCN(C=O)CC2)c1O`, the “hERG current change (%, negative = inhibition) at 10uM” value was -2.6%.
In the case of `O=C(Nc1ccc(Br)cc1)C1CCCN(C2=NS(=O)(=O)c3ccccc32)C1` (stereo not drawn), the “hERG current change (%, negative = inhibition) at 10uM” value is -29.1%.
Then `O=C(N/N=C/C=C/c1ccccc1)c1n[nH]c2c1CCC2`, with 9.22%; and `CCOC(=O)C1(Cc2cccc(OC)c2)CCCN(Cc2nccn2CC)C1` (stereo not drawn), with -30.8%.
For `O=C(c1ccc(Cl)c(S(=O)(=O)Nc2ccc(F)cc2)c1)N1CCN(c2ccccn2)CC1`, the “hERG current change (%, negative = inhibition) at 10uM” value is listed as -33.9%.
Turning to `Cn1nc(C(F)(F)F)c(-c2cccc(C(F)(F)F)c2)c1NC(=O)c1ccco1`, the “hERG current change (%, negative = inhibition) at 10uM” value is recorded as -66.6%.
For `CCOCCCNC(=O)c1cn(CC)c2ccc(S(=O)(=O)N3CCCC3)cc2c1=O`, the “hERG current change (%, negative = inhibition) at 10uM” value is -6.08%.
Turning to `CCN1CCN(C(=O)CN(c2ccc(F)cc2)S(=O)(=O)c2ccc(OC)c(OC)c2)CC1`, the “hERG current change (%, negative = inhibition) at 10uM” value is reported as -66.8%.
`CC(=O)Nc1ccc(NC(=O)c2cc[n+]([O-])cc2)cc1`: the “hERG current change (%, negative = inhibition) at 10uM” value was 25.2%.
Take `COc1ccc(C(=O)COC(=O)CCc2ccccc2)cc1`: the “hERG current change (%, negative = inhibition) at 10uM” value is -11.4%.
Regarding `COc1cc(C(C)=O)ccc1OCCN1CCC(Cc2ccccc2)CC1.O=C(O)C(=O)O`, the “hERG current change (%, negative = inhibition) at 10uM” value is listed as -91%.
The figure for `Cc1c(CN2CCc3c([nH]c4ccccc34)C2C2CCCCC2)cnn1C` (stereo not drawn) is -38.7%; for `CCCCn1cnc2c(c(-c3ccccc3)c(-c3ccccc3)n2Cc2ccco2)c1=N` it is -75.1%.
In the case of `CCOc1ccc(Cn2ccnc2CCl)cc1[N+](=O)[O-]`, the “hERG current change (%, negative = inhibition) at 10uM” value is recorded as -33.2%.
In the case of `Nc1ccccc1SCC1CSc2nc3ccccc3c(=O)n21` (stereo not drawn), the “hERG current change (%, negative = inhibition) at 10uM” value was -45.2%.
The figure for `COCc1ccc(C(=O)NC2CC(C)(C)Cc3c2cnn3-c2ccc(C)cc2)o1` (stereo not drawn) is -39.3%; for `CCOC(=O)c1c(NC(=O)c2ccccc2C(=O)O)sc2c1CCC2` it is -1.15%; for `Cc1ccc(-n2nc3c(=O)n(CC(=O)NCc4cccs4)nc(C)c3c2C)cc1` it is -20.1%.
Then `Cc1ccc(NC(=O)CCN2CCN(C/C=C/c3ccccc3)CC2)cc1.Cl`, with -90.9%.
Consider `CCOC(=O)C1=C(CC)Nc2ccccc2N=C1NC(=O)c1oc2ccccc2c1C`, for which the “hERG current change (%, negative = inhibition) at 10uM” value came out at 12.6%.
The figure for `O=C(CSc1ccccc1)NCC1(N2CCOCC2)CCCCC1` is -19%; for `COC(=O)C1=C(c2c(C)noc2C)C[C@@H]2CC[C@H]1N2C(=O)N1CCCCC1` it is 17.1%.
Then `COc1ccc(NC(=O)/C(N=Nc2cc(S(=O)(=O)Nc3ccc(OC)cc3)ccc2OC)=C(\C)O)cc1`, with 24.2%.
The figure for `CC(C)c1ccc(S(=O)(=O)N2CCN(C(C)C(=O)NC3CCCC3)CC2)cc1` (stereo not drawn) is -75.5%; for `O=C(Nc1nccs1)c1nc(-c2ccccc2)n(-c2ccccc2)n1` it is 6.62%.
On to `CCC1CCCCN1CCCNC(=O)c1ccc2c(c1)NC(=O)CS2` (stereo not drawn), for which the “hERG current change (%, negative = inhibition) at 10uM” value is on record as 4.27%.
Then `Cc1ccc(-c2csc3ncnc(N4CCN(C(=O)c5ccco5)CC4)c23)cc1`, with -89.9%; and `COc1ccc(N2CCN(c3nc4ccccc4nc3NS(=O)(=O)c3ccccc3)CC2)cc1`, with 1.21%.
In the case of `CCOc1ccc(/C=C(\C#N)C(=O)c2c(C)[nH]c3ccccc23)cc1OC`, the “hERG current change (%, negative = inhibition) at 10uM” value is recorded as -4.5%.
Then `C[C@H](NC(=O)c1ccccc1Cl)C(=O)OCc1cn2cc(Cl)ccc2n1`, with -7.08%; and `CCCCNC(=O)[C@H]1N2C(=O)c3c(ccc(OC)c3OC)C2SC1(C)C` (stereo partly drawn), with 12.8%.
Then `Cc1c(NC(=O)C(C)N2CC(C)OC(C)C2)c(=O)n(-c2ccccc2)n1C` (stereo not drawn), with 9.21%; and `Cc1ccc2c(c1)C1CN(C)CCC1N2C(=O)c1ccco1` (stereo not drawn), with -7.26%.
As to `O=C1N(Cc2cccnc2)C[C@@H]2C[C@@H](c3cccc(OCc4ccccc4)c3)N3CCC[C@@]123`, the “hERG current change (%, negative = inhibition) at 10uM” value is reported as -63.6%.
The figure for `CC1CCCCN1CCNC(=O)C1CCCN(c2ncnc3c2nc2n3CCCCC2)C1` (stereo not drawn) is -14.3%.
Then `CCOc1ccc2[nH]c3c(N4CCN(c5ccccn5)CC4)ncnc3c2c1`, with -59.4%; and `Cc1ccc(C(=O)NCC(=O)OCc2nnc(-c3ccc([N+](=O)[O-])cc3)o2)s1`, with -67.3%.
Then `CC(=O)OCN(C#N)c1nc(N(C)C)nc(N(C)C)n1`, with 5.8%.
For the compound `COc1ccccc1N1CCN(CCOc2c(OC)cccc2OC)CC1.Cl`, the “hERG current change (%, negative = inhibition) at 10uM” value was -34.6%.
Then `CCCCNC(=O)CSc1nnc(-c2cccc(S(=O)(=O)N3CCOCC3)c2)o1`, with -18.1%; and `Cc1ccc(OCC(=O)N2CCc3ccccc3C2)cc1`, with -3.37%; and `O=c1c2ccccc2nc(-c2ccccc2)n1Cc1ccco1`, with -30.5%.
Then `CCN1C(=O)C(=Cc2ccc(C)s2)C(=O)N(CC)C1=S`, with 5.09%; and `Cc1ccc(Cc2c(C)nc3nc(SCC(=O)NCCCN4CCCCC4)nn3c2C)cc1`, with -42.7%.
For `CCOC(=O)N1CCN(C(=O)COC(=O)C2CCN(S(=O)(=O)c3ccc(C)c(C)c3)CC2)CC1`, the “hERG current change (%, negative = inhibition) at 10uM” value is given as -62.1%.
Then `CC(=O)N(c1ccc2oc(=O)sc2c1)S(=O)(=O)c1cccc2cccnc12`, with 5.98%; and `CC(=O)c1cccc(NC(=O)/C(=C\c2cccnc2)NC(=O)c2ccco2)c1`, with -10.6%.
Then `CC(C)(C)NS(=O)(=O)c1cc2c3c(c1)CCN3C(=O)CC2`, with 17.4%.
Then `CCc1ccccc1NC(=S)N(CCN(C)C)C(C)c1cccnc1` (stereo not drawn), with -7.25%; and `Cc1ccc(N2CC(C(=O)Nc3ccc(S(=O)(=O)N4CCCC4)cc3)CC2=O)cc1` (stereo not drawn), with -8.07%; and `CC(=O)c1cc(F)c(N2CCN(C(=O)COc3ccccc3F)CC2)cc1C`, with -7.84%.
Turning to `O=C1c2ccccc2NC(c2ccccc2)N1Cc1ccccc1` (stereo not drawn), the “hERG current change (%, negative = inhibition) at 10uM” value was -35.2%.
Consider `CCN(C(=O)COC(=O)c1cc(-c2cccc3ccccc23)nc2ccccc12)C1CCS(=O)(=O)C1` (stereo not drawn), for which the “hERG current change (%, negative = inhibition) at 10uM” value is reported as -6.23%.
`COc1ccc(Cc2nc3c4c(ncn3n2)Oc2c(ccc3ccccc23)C4c2ccc(OC)c(OC)c2)cc1` (stereo not drawn): the “hERG current change (%, negative = inhibition) at 10uM” value is 14.7%.
The figure for `Cc1cc(Cl)ccc1NC(=S)N(CCCN1CCOCC1)Cc1cccs1` is -32.2%; for `Cc1ccc(C2C3=C(CCCC3=O)Nc3c2c(C)nn3-c2ccccn2)o1` (stereo not drawn) it is 1.07%.
With `O=C(NCCc1c[nH]c2ccccc12)C1CCN(S(=O)(=O)c2ccc(F)cc2)CC1`, the “hERG current change (%, negative = inhibition) at 10uM” value was -28.3%.
Then `O=C(C1=C[C@@H](c2coc3ccccc3c2=O)C[C@@H](OCCCCO)O1)N1CCOCC1`, with 7.47%.
Then `CCOc1ccccc1Nc1nc(N)nc(CN(C)C2CCCCC2)n1`, with -76.1%; and `Cc1ccc(-c2ccc(CO)o2)cc1N`, with 9.48%; and `O=C(c1cccc([N+](=O)[O-])c1)N1CCN(S(=O)(=O)/C=C/c2ccccc2)CC1`, with -64.3%.
For `O=C(Nc1ccc(-n2ccnc2P(=O)(O)c2ccccc2)cc1)c1ccccc1Br`, the “hERG current change (%, negative = inhibition) at 10uM” value is recorded as -14.9%.
For the compound `COc1ccc(C2CC(=O)C(C=NCCN3CCN(C(=S)Nc4ccccc4)CC3)=C(O)C2)cc1` (stereo not drawn), the “hERG current change (%, negative = inhibition) at 10uM” value was -32.8%.
On to `Cc1ccc(C(O)c2ccc(-n3ccnc3)cc2)cc1` (stereo not drawn), for which the “hERG current change (%, negative = inhibition) at 10uM” value was -1.74%.
Take `CCOC(=O)C1=C(COC(=O)C2CC(=O)N(c3ccc(C)cc3)C2)NC(=O)NC1C` (stereo not drawn): the “hERG current change (%, negative = inhibition) at 10uM” value is reported as -7.55%.
The figure for `Cc1ccccc1CNC(=O)C1CCCN(c2nnc(C)c3c(C)n(-c4ccccc4)nc23)C1` (stereo not drawn) is -5.38%.
The figure for `COc1cccc(NC(=O)C2C3C=CC(C3)C2C(=O)O)c1` (stereo not drawn) is 8.61%; for `Cn1cc(/C=C2\SC(=S)N(NC(=O)c3ccccc3)C2=O)c2ccccc21` it is 10.6%.
On to `COc1ccc(OCC(=O)Nc2cccc(S(=O)(=O)N(C)c3ccccc3)c2)c([N+](=O)[O-])c1`, for which the “hERG current change (%, negative = inhibition) at 10uM” value was -6.21%.
For the compound `COc1ccccc1C(=O)Nc1ccccc1N1CCN(C(=O)c2ccc(Cl)cc2)CC1`, the “hERG current change (%, negative = inhibition) at 10uM” value was -82.1%.
The figure for `Cc1nn(-c2ccc(F)cc2)c(Cl)c1/C=C/C(=O)OCC(=O)Nc1ccc(F)cc1F` is 15.5%.
The figure for `COc1ccc(S(=O)(=O)N(CC(=O)NCc2ccncc2)c2ccc(C)cc2)cc1OC` is -6.77%; for `CC(CCN1CCN(c2ccccc2)CC1)c1ccccc1.Cl` (stereo not drawn) it is -54.6%; for `CN1CCN(C(=O)/C(=C/c2cn(S(=O)(=O)N(C)C)c3ccccc23)NC(=O)c2ccccc2Cl)CC1` it is 20.2%.
Then `CCN1CCN(c2nc(-c3ccccc3)nc3ccccc23)CC1`, with -63%; and `Cc1c(Cl)cccc1NC(=S)N(CCCN1CCOCC1)Cc1cccs1`, with -26.5%; and `CSc1ccc(-c2nc(CN(C)C3CCOC3)c(C)o2)cc1` (stereo not drawn), with -31.4%.
In the case of `C=CCn1c(CCNC(=O)c2cccs2)nnc1SCC(=O)c1ccc(Br)cc1`, the “hERG current change (%, negative = inhibition) at 10uM” value was -67.1%.
Then `CC1=CC(C)C2COC(c3ccc[n+](C)c3)C1C2C.[I-]` (stereo not drawn), with 14.3%.
Then `COCCN(CC1CCCN(C2Cc3ccccc3C2)C1)C(=O)CCC(N)=O` (stereo not drawn), with -75.1%.
Then `COc1ccc(S(=O)(=O)N(CCCN2CCCC2=O)Cc2cc3c(C)ccc(C)c3[nH]c2=O)cc1`, with -36.1%; and `O=C(CSc1ccc2nnc(-c3cccnc3)n2n1)Nc1ccccc1`, with -17.8%.
For `CCOC(=O)c1cnc(SCC(=O)Nc2nnc(CC)s2)nc1N`, the “hERG current change (%, negative = inhibition) at 10uM” value is 8.46%.
The figure for `O=C(CCc1ccc(S(=O)(=O)N2CCOCC2)cc1)N1CCc2ccccc2C1` is -14.5%; for `O=C(c1ccc(F)cc1)N1CCN2C(=O)c3ccccc3C12c1ccccc1` (stereo not drawn) it is -31.5%; for `Cc1cccn2c(=O)c3cc(C#N)c(=NC(=O)c4ccccc4)n(Cc4ccco4)c3nc12` it is -40.3%.
For `O=C(NCCO)c1nc(C(=O)c2ccccc2)c2ccccc2n1`, the “hERG current change (%, negative = inhibition) at 10uM” value was determined as 15.9%.
Then `CCCC(C)(C)NC(=O)CCCCC(=O)NC(C)(C)CCC`, with -9.49%; and `O=C(CSc1nc2ccccc2nc1N1CCOCC1)N1CCN(c2ccccc2)CC1`, with -39.2%; and `CN1CCN(c2ccccc2NC(=O)COc2ccc(Br)cc2)CC1`, with -58%.
